Measurements: PubChem BioAssay AID1159580 (chemical genetic matrix, 2015)
Hit rate of the full screen: of about 5,500 compounds, about 2,000 (36%) were called active. Another 18% or so got no clear call; they are omitted. No stated cut-off is given here; in the data, active means normalized growth mostly below about 0.91 (no sharp cut-off); inconclusive means no clear call, values can overlap the other calls; inactive means mostly above about 0.92. This is one part of the list.

Experiment: chemical genetic growth profiling, strain panel (AID 1159580);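 further: tested at 20 µM; growth read once vehicle control cultures reached saturation at 30 °C; 1 = growth at the plate median or of vehicle wells; lower values mean less growth of the strain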
Details: growth OD

Measured: normalized growth

CCC(=O)OCC(=O)C1(OC(=O)CC)C(C)CC2C3CCC4=CC(=O)C=CC4(C)C3(Cl)C(O)CC21C (configuration not stated)
inactive: S. cerevisiae deletion strains, locus YJR043C, strain POL32, active compounds read low 1.03 | S. cerevisiae deletion strains, locus YJR066W, strain TOR1, active compounds read low 0.995 | S. cerevisiae deletion strains, locus YKL009W, strain mrt4, active compounds read low 1 | S. cerevisiae deletion strains, locus YKL068W, active compounds read low 0.989 | S. cerevisiae deletion strains, locus YKL085W, strain MDH1 (second series), active compounds read low 0.997 | S. cerevisiae deletion strains, locus YKL085W, strain MDH1, active compounds read low 0.997 | S. cerevisiae deletion strains, locus YKL160W, strain elf1, active compounds read low 0.964 | S. cerevisiae deletion strains, locus YKR001C, strain vps1, active compounds read low 0.992 | S. cerevisiae deletion strains, locus YKR026C, strain gcn3, active compounds read low 0.983 | S. cerevisiae deletion strains, locus YKR091W, strain srl3, active compounds read low 0.983 | S. cerevisiae deletion strains, locus YLL001W, strain dnm1, active compounds read low 0.927 | S. cerevisiae deletion strains, locus YLL026W, active compounds read low 0.989 | S. cerevisiae deletion strains, locus YLL041C, strain sdh2, active compounds read low 0.977 | S. cerevisiae deletion strains, locus YLR027C, strain aat2, active compounds read low 0.962 | S. cerevisiae deletion strains, locus YLR039C, strain RIC1, active compounds read low 1.02 | S. cerevisiae deletion strains, locus YLR058C, strain SHM2, active compounds read low 1.02 | S. cerevisiae deletion strains, locus YLR102C, strain apc9, active compounds read low 0.994 | S. cerevisiae deletion strains, locus YLR113W, strain HOG1, active compounds read low 1.07 | S. cerevisiae deletion strains, locus YLR221C, strain rsa3, active compounds read low 1.01 | S. cerevisiae deletion strains, locus YLR258W, strain gsy2, active compounds read low 0.993 | S. cerevisiae deletion strains, locus YLR262C, strain YPT6 (second series), active compounds read low 0.915 | S. cerevisiae deletion strains, locus YLR262C, strain YPT6, active compounds read low 1.07 | S. cerevisiae deletion strains, locus YLR268W, strain sec22, active compounds read low 0.985 | S. cerevisiae deletion strains, locus YLR320W, strain mms22, active compounds read low 0.983 | S. cerevisiae deletion strains, locus YLR330W, strain CHS5, active compounds read low 1.02 | S. cerevisiae deletion strains, locus YLR342W, strain FKS1 (second series), active compounds read low 1.05 | S. cerevisiae deletion strains, locus YLR342W, strain FKS1, active compounds read low 0.977 | S. cerevisiae deletion strains, locus YLR357W, strain rsc2, active compounds read low 1.03 | S. cerevisiae deletion strains, locus YLR370C, strain arc18, active compounds read low 0.963 | S. cerevisiae deletion strains, locus YLR371W, strain rom2, active compounds read low 0.992 | S. cerevisiae deletion strains, locus YLR384C, strain iki3, active compounds read low 0.958 | S. cerevisiae deletion strains, locus YLR418C, strain cdc73, active compounds read low 0.984 | S. cerevisiae deletion strains, locus YML016C, strain PPZ1, active compounds read low 1.02 | S. cerevisiae deletion strains, locus YML032C, strain rad52, active compounds read low 0.994 | S. cerevisiae deletion strains, locus YML120C, strain ndi1, active compounds read low 0.958 | S. cerevisiae deletion strains, locus YML124C, strain tub3, active compounds read low 0.985 | S. cerevisiae deletion strains, locus YMR058W, strain fet3, active compounds read low 0.986 | S. cerevisiae deletion strains, locus YMR078C, strain ctf18, active compounds read low 0.992 | S. cerevisiae deletion strains, locus YMR125W, strain sto1, active compounds read low 0.988 | S. cerevisiae deletion strains, locus YMR129W, active compounds read low 0.976 | S. cerevisiae deletion strains, locus YMR205C, strain PFK2, active compounds read low 0.965 | S. cerevisiae deletion strains, locus YMR223W, strain ubp8, active compounds read low 1 | S. cerevisiae deletion strains, locus YMR231W, strain pep5, active compounds read low 0.971 | S. cerevisiae deletion strains, locus YMR307W, strain GAS1, active compounds read low 1.09 | S. cerevisiae deletion strains, locus YNL067W, strain RPL9B, active compounds read low 0.996 | S. cerevisiae deletion strains, locus YNL071W, strain lat1, active compounds read low 0.989 | S. cerevisiae deletion strains, locus YNL183C, strain NPR1, active compounds read low 0.983 | S. cerevisiae deletion strains, locus YNL209W, strain ssb2, active compounds read low 0.997 | S. cerevisiae deletion strains, locus YNL233W, strain BNI4, active compounds read low 1 | S. cerevisiae deletion strains, locus YNL248C, strain rpa49, active compounds read low 0.973 | S. cerevisiae deletion strains, locus YNL250W, strain rad50, active compounds read low 1 | S. cerevisiae deletion strains, locus YNL271C, strain bni1, active compounds read low 0.988 | S. cerevisiae deletion strains, locus YNL298W, strain CLA4, active compounds read low 0.991 | S. cerevisiae deletion strains, locus YNL307C, strain MCK1, active compounds read low 0.981 | S. cerevisiae deletion strains, locus YNL322C, strain KRE1 (second series), active compounds read low 0.971 | S. cerevisiae deletion strains, locus YNR049C, strain mso1, active compounds read low 0.982 | S. cerevisiae deletion strains, locus YNR052C, strain pop2, active compounds read low 0.994 | S. cerevisiae deletion strains, locus YOL012C, strain htz1 1.1 | S. cerevisiae deletion strains, locus YOL147C, strain pex11, active compounds read low 0.986 | S. cerevisiae deletion strains, locus YOR001W, strain rrp6, active compounds read low 0.952 | S. cerevisiae deletion strains, locus YOR061W, strain CKA2, active compounds read low 1.02 | S. cerevisiae deletion strains, locus YOR069W, strain VPS5, active compounds read low 1.01 | S. cerevisiae deletion strains, locus YOR070C, strain gyp1, active compounds read low 0.996 | S. cerevisiae deletion strains, locus YOR080W, strain dia2, active compounds read low 0.954 | S. cerevisiae deletion strains, locus YOR083W, strain WHI5, active compounds read low 0.946 | S. cerevisiae deletion strains, locus YOR106W, strain vam3, active compounds read low 0.931 | S. cerevisiae deletion strains, locus YOR136W, strain idh2, active compounds read low 0.979 | S. cerevisiae deletion strains, locus YOR144C, strain elg1, active compounds read low 0.991 | S. cerevisiae deletion strains, locus YOR184W, strain ser1, active compounds read low 0.986 | S. cerevisiae deletion strains, locus YOR231W, strain MKK1, active compounds read low 1.05 | S. cerevisiae deletion strains, locus YOR265W, strain rbl2, active compounds read low 0.985 | S. cerevisiae deletion strains, locus YOR290C, strain snf2, active compounds read low 1 | S. cerevisiae deletion strains, locus YOR316C, strain cot1, active compounds read low 0.991 | S. cerevisiae deletion strains, locus YPL051W, strain arl3, active compounds read low 0.986 | S. cerevisiae deletion strains, locus YPL055C, strain LGE1, active compounds read low 1.01 | S. cerevisiae deletion strains, locus YPL078C, strain atp4, active compounds read low 0.921 | S. cerevisiae deletion strains, locus YPL106C, strain sse1, active compounds read low 1.06 | S. cerevisiae deletion strains, locus YPL240C, strain hsp82, active compounds read low 0.976 | S. cerevisiae deletion strains, locus YPL241C, strain CIN2, active compounds read low 1.02 | S. cerevisiae deletion strains, locus YPL256C, strain CLN2, active compounds read low 1.05 | S. cerevisiae deletion strains, locus YPR119W, strain clb2, active compounds read low 0.988 | S. cerevisiae deletion strains, locus YPR141C, strain kar3, active compounds read low 0.988 | S. cerevisiae deletion strains, locus YPR163C, strain tif3, active compounds read low 0.995 | S. cerevisiae deletion strains, locus YPR167C, strain met16, active compounds read low 0.993 | S. cerevisiae deletion strains, strain wtn01, active compounds read low 0.977 | S. cerevisiae strains, strain wild type, active compounds read low 1.02
active: S. cerevisiae deletion strains, locus YOR270C, strain vph1, active compounds read low 0.757
